Hit rate of the full screen: of about 13,000 compounds, about 3,200 (25%) showed an effect of 50% or more. This is one part of the list.
Each compound was assayed on P. falciparum stage V gametocytes. Settings: 48 h, 5 µM; inhibitor.
Parameters: BacTiter-Glo ATP luminescence viability of purified stage V gametocytes in 384-well plates, per cent inhibition versus DMSO

In order of falling “% Inhibition” value:
1. C[C@H]1CN(Cc2cccc(-c3cc(CNC(=O)c4cccc(CN5CCN(C/C=C/c6ccccc6)CC5)c4)ccc3F)c2)CCN1 [TCMDC-136208]  114.8%
2. C[C@H]1CN(Cc2cccc(-c3cc(CNC(=O)c4cccc(CN5CCN(CCOc6ccccc6)CC5)c4)ccc3F)c2)CCN1 [TCMDC-136210]  110.3%
3. CN1CCN(CCCNCc2cccc(Nc3nccc(Nc4ccc(Oc5ccccc5)cc4)n3)c2)CC1 [TCMDC-138616]  109.5%
4. C[C@H]1CN(Cc2cccc(-c3cc(CNC(=O)c4cccc(CC5CCN(C)CC5)c4)ccc3F)c2)CCN1C [TCMDC-136349]  103.8%
5. C[C@H]1CN(Cc2cccc(-c3cc(CNC(=O)c4cccc(C(=O)c5ccc(Cl)c(Cl)c5)c4)ccc3F)c2)CCN1 [TCMDC-136245]  103.5%
6. CC1CCN(Cc2cccc(C(=O)NCc3ccc(F)c(-c4cccc(CN5CCN[C@@H](C)C5)c4)c3)c2)CC1 [TCMDC-136206]  100.7%
7. COc1ccc(CN2CCC(CNCCc3ccccc3Oc3ccccc3)CC2)cc1 [TCMDC-141350]  98.78%
8. O=C(Nc1ccc(F)c(C(F)(F)F)c1)NC1CCN(CCCCCNC(=O)C2CC2c2ccc(Cl)c(Cl)c2)CC1 (stereo not drawn) [TCMDC-136259]  97.75%
9. COc1ccc(CN2CCC(CNCCc3c(Cl)cccc3Cl)CC2)cc1 [TCMDC-141345]  89.6%
10. O=C(Nc1ccc(F)c(C(F)(F)F)c1)N[C@H]1CCN(CCCCCNC(=O)C2CC2c2ccc(Cl)c(Cl)c2)C1 (stereo partly drawn) [TCMDC-136270]  88.79%
11. CN1CCN(CCCNCc2ccc(Nc3nccc(Nc4ccc(Oc5ccccc5)cc4)n3)cc2)CC1 [TCMDC-138621]  88.79%
12. COc1ccc(Oc2ccccc2CNCC2CCN(CC3CCCCC3)CC2)cc1 [TCMDC-141413]  81.97%
13. O=C(NC1CCC(N2CCC3(CC2)C(=O)NCN3c2ccccc2)CC1)c1cc2ccccc2[nH]1 (stereo not drawn) [TCMDC-132886]  76.36%
14. O=C(Nc1ccccc1)c1cccc(Nc2nccc(Nc3ccc(Oc4ccccc4)cc3)n2)c1 [TCMDC-138561]  74.26%
15. CN(CC(=O)N1CCN(S(=O)(=O)c2cccc(Cl)c2)CC1CN1CCCC1)c1ccc(Cl)c(Cl)c1 (stereo not drawn) [TCMDC-136893]  71.55%
16. O=C(NCCCN1CCOCC1)c1cccc(Nc2nccc(Nc3ccc(Oc4ccccc4)cc3)n2)c1 [TCMDC-138604]  68.84%
17. O=[N+]([O-])c1ccc(Oc2ccccc2CNCC2CCN(CC3CCCCC3)CC2)cc1 [TCMDC-141414]  46.86%
18. O=C(NC1CCC(N2CCN(c3cccc(C(F)(F)F)c3)CC2)CC1)c1cc2ccccc2[nH]1 (stereo not drawn) [TCMDC-132885]  32.36%
19. COc1ccc2nccc([C@@H](O)CN3CCC(NC(=O)C(c4cc5ccccc5o4)N4CCN(Cc5ccccc5)CC4)CC3)c2c1 (stereo partly drawn) [TCMDC-140988]  30.33%
20. NC1CCN(c2nc(NCCc3ccc(O)cc3)nc(NCc3ccccc3-c3ccccc3)n2)CC1 [TCMDC-133441]  29.52%
21. CC(Cc1ccc(OCCN2CCN(c3ccc(Cl)cc3)CC2)cc1)NCC(O)c1cccc(C(F)(F)F)c1 (stereo not drawn) [TCMDC-131530]  29.05%
22. O=C(Nc1ccc(CN2CCN(S(=O)(=O)c3cccc(Cl)c3)CC2)cc1)c1cccs1 [TCMDC-136319]  27.89%
23. O=C(NCc1cccc(Cl)c1)c1ccc(CNC2CCN(Cc3ccccc3)CC2)cc1 [TCMDC-140785]  24.82%
24. O=C(NCc1cccc(Br)c1)c1ccc(CNC2CCN(Cc3ccccc3)CC2)cc1 [TCMDC-140788]  24.75%
25. COc1cccc(CNC(=O)c2ccnc(-c3cccc(CN(C)C4CCN(C)CC4)c3)c2)c1 [TCMDC-134500]  23.23%
26. COc1ccc(CN2CCC(CNCCc3ccccc3Cl)CC2)cc1 [TCMDC-141343]  21.62%
27. CCCN(c1ccc(O)c(CN2CCCCC2)c1)c1ccc([N+](=O)[O-])cn1 [TCMDC-137486]  15.96%
28. COc1ccc2nccc([C@@H](O)CN3CCC(NC(=O)C(c4cc5ccccc5o4)N4CCN(c5ccccc5OC)CC4)CC3)c2c1 (stereo partly drawn) [TCMDC-140991]  13.75%
29. Cn1c(N)c(C(=O)CSc2ncc(-c3ccc(F)cc3)n2Cc2ccccc2)c(=O)n(C)c1=O [TCMDC-125101]  12.63%
30. CCc1nc(N)nc(N)c1-c1ccc(C(C)C)cc1 [TCMDC-137368]  11.22%
31. O=C(NCCCCCN1CCCN(C(=O)Nc2ccc(F)c(C(F)(F)F)c2)CC1)C1CC1c1ccc(Cl)c(Cl)c1 (stereo not drawn) [TCMDC-136254]  10.75%
32. Brc1cccc(Nc2nccc(Nc3ccc(Oc4ccccc4)cc3)n2)c1 [TCMDC-138559]  9.5%
33. O=C(NC1CCC(N2CCC(O)(c3ccc(F)cc3)CC2)CC1)c1cc2ccccc2[nH]1 (stereo not drawn) [TCMDC-132887]  9.268%
34. CN1CCCN(Cc2cccc(-c3ccc(CNC(=O)c4cccc(Cl)c4)c(F)c3)c2)CC1 [TCMDC-133370]  8.787%
35. C=CCn1c(SCC(=O)Nc2cc(Cl)ccc2Cl)nc2sc(C)cc2c1=O [TCMDC-124996]  8.476%
36. CC1CN(S(=O)(=O)c2ccc(NC(=O)c3cc(-c4ccccc4O)n[nH]3)cc2)CC(C)O1 (stereo not drawn) [TCMDC-125195]  7.357%
37. N#CCc1ccc(Nc2nccc(Nc3ccc(Oc4ccccc4)cc3)n2)cc1 [TCMDC-138577]  4.825%
38. O=C(NCc1ccc(Cl)cc1)c1ccc(CN2CCCN(Cc3cccc(O)c3)CC2)cc1 [TCMDC-136442]  2.881%
39. O=S(=O)(NC1CCN(c2ccnc3ccccc23)C1)c1ccc(OC(F)(F)F)cc1 (stereo not drawn) [TCMDC-133581]  2.209%
40. O=C(NCc1ccc(Cl)c(Cl)c1)c1ccc(C2CCCN(Cc3ccc4nc[nH]c4c3)C2)cc1 (stereo not drawn) [TCMDC-133068]  0.7535%
41. CC1(C)N=C(N)N=C(N)N1OCCCc1cccc(C(F)(F)F)c1 [TCMDC-131651]  -2.569%
42. COc1cc2ncnc(Nc3ccc(OCc4ccccc4Br)c(OC)c3)c2cc1OC [TCMDC-131915]  -3.642%
43. COc1ccc(C(C(=O)NC2CCN(C[C@H](O)c3ccnc4ccc(OC)cc34)CC2)N2CCN(c3ccc([N+](=O)[O-])cc3)CC2)cc1 (stereo partly drawn) [TCMDC-140992]  -4.461%
44. CN1CCN(c2nc(NCCc3ccc(O)cc3)nc(NCc3ccccc3-c3ccc(C(F)(F)F)cc3)n2)CC1 [TCMDC-138322]  -8.259%
45. COc1cccc(CNC(=O)[C@@H]2CN(C(=O)c3ccccc3)CCN2)c1 [TCMDC-141267]  -8.525%
46. O=C(NCCCN1CCCCC1)c1ccc(Nc2nccc(Nc3ccc(Oc4ccccc4)cc3)n2)cc1 [TCMDC-138609]  -10.89%
47. Cc1ccc2c(Cc3cnc(N)nc3N)cc(C)c(N)c2n1 [TCMDC-137878]  -11.15%
48. CN1CCN(Cc2cccc(Nc3nccc(Nc4ccc(Oc5ccccc5)cc4)n3)c2)CC1 [TCMDC-138614]  -13.87%
49. O=C(NCCN1CCCC1)c1cccc(Nc2nccc(Nc3ccc(Oc4ccccc4)cc3)n2)c1 [TCMDC-138602]  -15.16%
50. COc1ccc2c(c1)CC1CN(CCCCNC(=O)c3ccc(NC(=O)c4cc(Cl)cc(Cl)c4)cc3)CCN1C2 (stereo not drawn) [TCMDC-138223]  -15.2%
51. COc1ccc(C(=O)N2CCC(C(=O)NC(C)c3ccc(-n4ccnc4)cc3)CC2)c2ccccc12 (stereo not drawn) [TCMDC-124603]  -15.82%
52. COc1ccc(CN2CCCN(Cc3cccc(C(=O)Nc4ccc(C)c(F)c4)c3)CC2)cc1 [TCMDC-135960]  -17.45%
53. CC1(C)[C@H]2CC[C@@H](CNc3nc(NCCc4cnc[nH]4)nc(Nc4ccc5c(c4)OCO5)n3)[C@@H]1C2 [TCMDC-139738]  -17.51%
54. O=C(NCc1ccccc1)Nc1ccc(-c2cccc(-c3nc4ccc(C(F)(F)F)cc4[nH]3)c2)cc1 [TCMDC-133160]  -18.34%
55. CN(C(=O)/C=C/c1c(Cl)cccc1Cl)C1CCN(CCCCCNC(=O)/C=C/c2ccc(Cl)c(Cl)c2)CC1 [TCMDC-139995]  -22.04%
56. NC(=O)c1cccc(Nc2nccc(Nc3ccc(Oc4ccc5ccccc5c4)cc3)n2)c1 [TCMDC-138600]  -22.11%
57. O=C(NCc1ccc(Cl)c(Cl)c1)c1cccc(C2CCCN(Cc3ccc4nc[nH]c4c3)C2)c1 (stereo not drawn) [TCMDC-133067]  -29.33%
58. O=C(NCCCN1CCCCC1)c1cccc(Nc2nccc(Nc3ccc(Oc4ccccc4)cc3)n2)c1 [TCMDC-138605]  -29.44%
59. CC(C)(C)c1ccc(NC(=O)c2cccc(CN3CCCN(Cc4ccc(F)cc4)CC3)c2)cc1 [TCMDC-135985]  -30.03%
60. COc1ccc2ccccc2c1CNCC1CCN(CC2CCCCC2)CC1 [TCMDC-141412]  -44.03%
61. CCCN=CNc1cc(-c2csc(N=C(N)N)n2)cc([N+](=O)[O-])c1 [TCMDC-137246]  -47.16%
62. O=C(Cc1cccs1)NC(CCCN1CCC(Oc2cccc(Cl)c2)CC1)c1ccc(Cl)c(Cl)c1 (stereo not drawn) [TCMDC-141902]  -47.46%
63. CN(C)c1ccc(-c2ccc(C(=O)NC3CCN(Cc4ccc5c(c4)OCCO5)CC3)s2)cc1 [TCMDC-134339]  -48.84%
64. CCCN1CCN(CCNC(=O)c2cccc(Nc3nccc(Nc4ccc(Oc5ccccc5)cc4)n3)c2)CC1 [TCMDC-138606]  -54.96%
65. COc1cc(C(=O)NC2CCN(Cc3ccccc3)CC2)ccc1-c1nc2cc(Cl)c(C)cc2[nH]1 [TCMDC-140028]  -62.59%
66. O=C(Nc1ccc(-c2nc3ccccc3[nH]2)cc1)C1CCCN(C2CCC2)C1 (stereo not drawn) [TCMDC-124687]  -67.58%
